Where “and” joins values, the source holds several entries; their conditions need not be identical. Equal entries are not always repeated. The panel holds about 83,000 compounds, 20% with a hit somewhere; the sample as a whole holds those more often.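 How to read the values: 0–100, growth inhibition (40 = 60% inhibited); 0, no net growth; -100 to 0, cell death (-40 = 40% of starting cells died; -100 = all dead).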 Calls of active or inactive are those of the source. How the source made its calls: active means growth percent below 10; inactive means the rest.
The compounds below were run on NCI/ADR-RES ovarian (assay: NCI-60 one-dose screen, 48 h (100 = growth as untreated, 0 = no growth, -100 = all killed)). Conditions: 10 µM unless noted.

Row | Compound | growth
1 | c1ccc2c(c1)Nc1cc3ccccc3cc1N2 | 30.5% (inactive)
2 | CCOC(=O)/C(=C\c1ccc(-c2ccccc2)cc1)C(C)=O | 103% (inactive)
3 | O=C1c2ccccc2C(=O)c2sc(Nc3ccc(Cl)cc3)nc21 | 16.8% (inactive)
4 | COc1ccc2nc3cc(Cl)ccc3c(NCCNc3c4ccc(Cl)cc4nc4ccc(OC)cc34)c2c1 | -53.5% (active)
5 | CCOC(=O)/C=C/c1ccc([N+](=O)[O-])o1 | 50.6% (inactive)
6 | COC(=O)c1nc(=S)[nH]c(C(=O)OC)c1C(=O)c1ccc2ccccc2c1 | 106% (inactive)
7 | COc1cc(NS(C)(=O)=O)ccc1Nc1c2ccccc2nc2ccccc12 | 70.2% [2.5 µM] (inactive)
8 | S=C(NCCNC(=S)[S][Sn]([c]1ccccc1)([c]1ccccc1)[c]1ccccc1)[S][Sn]([c]1ccccc1)([c]1ccccc1)[c]1ccccc1 | -64.5% (active)
9 | CN(C)C(=O)SC1=C(c2c(Cl)cccc2Cl)C(=O)c2ccccc21 | 99.1% (inactive)
10 | Cc1ccc2nc(-[n+]3cc4ccccc4cc3C)ccc2c1 | 109% (inactive)
11 | O=C(O)C1C2CC3C(OC(=O)C31)C2Br (stereo unspecified) | 103% (inactive) and 100% (inactive)
